Screening results (PubChem)
Beta cell apopt = inhibitors of cytokine-induced beta cell apoptosis, primary screen, luminescence; INS-1E cytokine-induced death, ATP luminescence, 48 h; percent of positive-control rescue, neutral wells zero; protection from apoptosis, % (no concentration beside the values); 300,000 compounds, 0.8% hits; AID 435005, 2010;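 active means Every replicate reaches about 75%, or at least half do and their mean reaches it too, limit read from the data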;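 further: 0% = cytokine-treated negative control wells and 100% = positive control rescue; higher means more ATP so stronger rescue from cytokine killing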
CSC inhib = cancer stem cell viability inhibitors, primary screen, luminescence; cancer stem cell-like cells viability; AID 2717, 2010; inhibition, % at 7.5 µM; 300,000 compounds, 1.1% hits; in the data active means inhibition above about 75%; tested in HMLE shEcad cells
Shn3 3UTR inh = reduction of Shn3 3'UTR firefly luciferase signal, primary screen, Schnurri-3 inhibitor project, cell-based, Clone20 osteoblasts, set 2; Clone20 osteoblast Shn3 3'UTR firefly luciferase, 24 h; inhibition, % at 12.5 µM; 360,000 compounds, 0.52% hits;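 active means mean inhibition of at least 75% with every replicate also reaching 75%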;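 further: 0% = median of neutral control wells and 100% = pilot-screen positive control compound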
PAX8 reporter = inhibitors of PAX8-driven TPO luciferase reporter, primary screen, RMG-I cells, single concentration. 360,000 compounds, 1.2% hits. inhibition, % at 12.6 µM. SteadyGlo, 24 h;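 active means mean replicate inhibition at least 60% with every replicate also reaching 60%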;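 further: luciferase light reporting Pax8 driven TPO promoter activity; plate controls were median of neutral control wells for no effect and mitoxantrone controls for full effect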
Gli-Sufu antag = Gli-Sufu pathway antagonists, primary screen, luciferase luminescence, Sufu-KO-LIGHT cells, uHTS. 340,000 compounds, 0.74% hits. inhibition, % at 5 µM. Sufu-KO-LIGHT fibroblasts, Gli luciferase reporter luminescence. AID 588413, 2011;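 active means inhibition above about 55%, limit read from the data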;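 further: 0% = DMSO-treated cells and 100% = wells with medium but no cells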
Mdm2-MdmX inh = inhibitors of human Mdm2-MdmX association, primary screen, cell-based, luminescence, split luciferase, SaOS-2, uHTS | Protein Mdm4 (Homo sapiens) + E3 ubiquitin-protein ligase Mdm2 (Homo sapiens), … | SaOS-2 split-luciferase Mdm2/MdmX complementation | inhibition, % at 8 µM | 330,000 compounds, 3% hits | AID 485346, 2010;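 active means inhibition of at least 50% at 8 µM in the primary screen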
Target sequence (O15151 whole entry, looked up): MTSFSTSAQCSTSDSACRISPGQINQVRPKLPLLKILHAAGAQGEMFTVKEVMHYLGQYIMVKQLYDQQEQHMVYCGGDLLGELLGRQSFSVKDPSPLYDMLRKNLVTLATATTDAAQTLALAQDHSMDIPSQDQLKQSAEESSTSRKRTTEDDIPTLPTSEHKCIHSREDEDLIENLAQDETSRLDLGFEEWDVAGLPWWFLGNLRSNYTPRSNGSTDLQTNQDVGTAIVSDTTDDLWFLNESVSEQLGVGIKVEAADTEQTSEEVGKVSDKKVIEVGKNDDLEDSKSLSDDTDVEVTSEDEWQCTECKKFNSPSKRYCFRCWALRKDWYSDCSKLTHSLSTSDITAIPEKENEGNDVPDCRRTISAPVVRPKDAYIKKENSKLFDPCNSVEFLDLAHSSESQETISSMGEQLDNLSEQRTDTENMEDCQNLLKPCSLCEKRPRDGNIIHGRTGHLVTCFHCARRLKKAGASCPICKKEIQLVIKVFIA
Target sequence (Q00987 whole entry, looked up): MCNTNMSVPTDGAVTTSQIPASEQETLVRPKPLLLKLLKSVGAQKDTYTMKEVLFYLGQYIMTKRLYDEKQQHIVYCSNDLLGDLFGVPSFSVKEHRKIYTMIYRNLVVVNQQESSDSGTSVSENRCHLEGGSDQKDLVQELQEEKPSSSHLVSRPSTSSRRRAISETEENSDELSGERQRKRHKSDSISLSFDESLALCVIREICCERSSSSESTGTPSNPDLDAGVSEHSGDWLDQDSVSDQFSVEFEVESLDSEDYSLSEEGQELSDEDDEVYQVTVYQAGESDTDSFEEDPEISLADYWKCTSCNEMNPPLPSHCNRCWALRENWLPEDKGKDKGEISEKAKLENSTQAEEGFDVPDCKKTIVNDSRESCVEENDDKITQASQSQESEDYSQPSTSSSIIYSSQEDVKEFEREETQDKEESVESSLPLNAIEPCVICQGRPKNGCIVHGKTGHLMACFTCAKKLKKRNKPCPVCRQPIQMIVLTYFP
Mdm2-MdmX conf = Mdm2-MdmX complex disruptors, retested hits, confirmation, luminescence, single concentration. Mdm2-MdmX binding, luminescent assay. inhibition, % at 8 µM. AID 489028, 2010. shares compounds with Mdm2-MdmX inh. 10,000 compounds, 55% hits; in the data active means inhibition above about 40%
FLuc counter = full-length luciferase signal inhibition, confirmation, counter-screen for Mdm2/MdmX interaction inhibitor project, cell-based, single concentration, SaOS-2. shares compounds with Mdm2-MdmX inh. SaOS-2 full-length luciferase counterscreen, luminescence. inhibition, % at 8 µM. 6,200 compounds, 77% hits;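 active means mean inhibition at 8 µM reaching about 37%, which flags the compound as non-specific, limit read from the data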;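 further: p53-null SaOS-2 cells with luciferase driven by a doxycycline-inducible promoter; compound on cells about two nights before reading with doxycycline added after day one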
The depositor's hits bear a star; u = inconclusive; x = not tested or not shown. Only some compounds are listed: those with a hit (about 4% of all), similar ones and a draw of the others.

SMILES	Beta cell apopt	CSC inhib	Shn3 3UTR inh	PAX8 reporter	Gli-Sufu antag	Mdm2-MdmX inh	Mdm2-MdmX conf	FLuc counter
COC(=O)c1ccc2c(c1)C(C)(C)C(/C=C/c1ccc(OC)c(OC)c1OC)=[N+]2C	107*	-3	88*	x	5	101*	78*	51*
CC(C)c1cccc(O)c(=O)c1	-3	14	24	x	-3	86*	74*	28
O=C(/C=C/c1ccccc1)/C=C/c1ccccc1	19	u	64	3	-5	95*	22	x
O=[N+]([O-])c1ccc(N2N=C(c3ccccc3)CC2c2ccccc2O)cc1 (stereo unspecified)	25	102*	56	7	x	90*	36	104*
COc1cccc(C2CC(=O)Nc3cc4c(cc32)OCCO4)c1OC(C)C (stereo unspecified)	x	15	26	25	2	23	x	x
COc1ccc(NC(=O)Nc2ccc3c(c2)CC(=O)N([C@H](C)CO)C[C@@H](C)[C@H](CN(C)C(=O)Nc2ccc(C(F)(F)F)cc2)O3)cc1	x	x	x	20	x	x	x	x
CCOc1ccc(/C=C/C(O)=C2/C(=O)NC3(C)CC2c2ccccc2O3)cc1OC (stereo unspecified)	-8	24	5	47	12	83*	90*	23
O=C(Nc1ccc2c(c1)OCO2)N[C@@H]1CC[C@H](CC(=O)N2CCN(c3ccccc3)CC2)O[C@H]1CO	x	x	x	9	x	x	x	x
CCN1C(=O)c2cccc3c(NC(=O)c4ccc5c(c4)OCCO5)ccc1c23	-19	-14	5	x	-8	51*	4	x
C/C(=N\NC(=O)CNC(=O)C(c1ccccc1)c1ccccc1)c1ccc(C(C)(C)C)cc1	6	4	12	5	-16	55*	14	x
Cc1cc2cccc(C)c2nc1SCC(=O)NNC(=O)c1ccco1	-5	-5	-7	3	19	-13	x	x
COC(=O)C(=Cc1ccc(OCc2ccc([N+](=O)[O-])cc2)c(OC)c1)C(=O)OC	-9	x	12	x	-20	92*	8	x
O=C(Nc1ccc(N2CCCC2)c(Cl)c1)c1cccnc1	5	3	-46	x	-79	-6	x	x
C[C@@H]1CN([C@@H](C)CO)C(=O)c2ccccc2-c2ccccc2CO[C@@H]1CN(C)Cc1ccc2c(c1)OCO2	x	x	x	25	x	x	x	x
COc1ccc(-c2csc3nc(-c4cccnc4)nc(Cl)c23)cc1OC	19	50	10	29	15	81*	31	x
O=C(CCN1C(=O)/C(=C/c2ccc(F)cc2)SC1=S)NCCc1ccc(O)cc1	-20	53	-41	21	-3	87*	66*	42*
COC(=O)Nc1ccc(S(=O)(=O)N2CCCc3cccc(O)c32)cc1	10	49	17	24	4	55*	52*	63*
Oc1ccc(Cl)cc1CNCc1ccc(Cl)cc1	-7	9	-36	-35	8	25	x	x
CCCC(=O)N1CC2(C1)CN(C(=O)CC)[C@@H](CO)c1c2c2ccc(OC)cc2n1C	x	x	x	6	x	x	x	x
N#C/C(N=Nc1ccccc1O)=N\Nc1ccccc1O	115*	9	34	27	17	82*	94*	18
CCOC(=O)c1c(NC(=O)c2ccc(C)cc2)sc2c1CC(C)(C)NC2(C)C	x	12	x	x	x	93*	47*	96*
O=C(Cc1ccccc1Cl)Nc1cccc(S(=O)(=O)N2CCCCCC2)c1	-4	35	-11	16	-9	14	x	x
CCCN1C[C@@H](C)[C@H](OC)CN(C)C(=O)c2cc(NC(=O)COC)ccc2OC[C@@H]1C	x	x	x	-7	x	x	x	x
O=c1c2c(nc3nc(NCc4ccccc4Cl)[nH]n13)CCC2	x	-5	x	-4	x	67*	-4	x
c1ccc(N2CCN(c3ncnc4sc5c(c34)CCC5)CC2)cc1	0	13	28	x	7	67*	56*	39*
SMILES	Beta cell apopt	CSC inhib	Shn3 3UTR inh	PAX8 reporter	Gli-Sufu antag	Mdm2-MdmX inh	Mdm2-MdmX conf	FLuc counter
C[C@H](CO)N1C[C@H](C)[C@H](CN(C)C(=O)NC2CCCCC2)OCCCC[C@H](C)Oc2ccc(NC(=O)Nc3ccccc3)cc2C1=O	x	x	x	52	x	x	x	x
O=C(NCc1cc(F)cc(F)c1)[C@@H]1[C@@H](CO)[C@@H]2Cn3c(cccc3=O)[C@H]1N2C(=O)c1ccccn1	x	x	x	-7	x	x	x	x
C[C@H](NC(=O)[C@H]1[C@H](CO)[C@H]2Cn3c(ccc(-c4cccnc4)c3=O)[C@@H]1N2C)c1ccccc1	x	x	x	-12	x	x	x	x
Cc1ccc(NC(=O)Cn2c(=O)c(C)nc3ccccc32)cc1	-7	3	0	4	8	14	x	x
CCN(CC)CCCNC(=O)c1sc2ncn(CC(=O)Nc3ccc(C)c(Cl)c3)c(=O)c2c1C	-4	-3	3	0	15	53*	21	x
C[C@@H]1CN([C@H](C)CO)C(=O)c2cc(/C=C/c3ccccc3)cnc2O[C@H]1CN(C)C(=O)CN1CCOCC1	x	x	x	0	x	x	x	x
CC(C)Cn1cnc2c(c(-c3ccccc3)c(-c3ccccc3)n2Cc2ccco2)c1=N	56	58	3	22	21	91*	-2	x
CCc1cc2c(=O)c(-c3cnn(-c4ccccc4)c3)c(C)oc2cc1OCC(=O)Nc1cccc(C)c1	-4	43	40	-4	0	2	x	x
Cc1cccc(NC(=O)c2nc[nH]c2C(=O)N2CCN(C(=O)OC(C)(C)C)CC2)c1	0	-28	-15	-9	5	26	x	x
COc1cccc(-c2nc(Oc3cc(C)cc(C)c3)c3ccccc3n2)c1O	-1	8	x	x	x	64*	30	x
O=C(N/N=C1/C(=O)c2cccc3cccc1c23)c1ccc(Cl)cc1	27	38	7	-10	-16	59*	-2	x
Cc1coc(NC(=O)CSc2nc(-c3ccncc3)cc(C(F)(F)F)c2C#N)n1	4	-23	7	14	12	52*	9	x
Cc1cccn2c(=O)c3cc(C(=O)NCCC4=CCCCC4)n(C)c3nc12	2	-1	1	-3	12	55*	12	x
Nc1c(C(=O)CSc2nnc(-c3ccccc3)o2)c(=O)[nH]c(=O)n1C1CC1	-4	-6	7	-3	5	50	x	x
